The panel holds about 83,000 compounds, 20% with a hit somewhere; the sample as a whole holds those more often.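 Assay: single dose, 48 h. Readout: percent growth (0 = no net growth; negative = cell death). Active: <10.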 Active and inactive are the calls of the source.
The molecules below were run on HL-60(TB) leukemia (assay: NCI-60 one-dose screen, 48 h (100 = growth as untreated, 0 = no growth, -100 = all killed)). Conditions: 10 µM unless noted.

Row | Compound | growth
1 | COC(=O)c1nc(N)nc(C(=O)OC)c1C(=O)c1ccc(F)cc1 | 115% (inactive)
2 | CSC1=CC(=O)c2ccccc2C1=O | -49.5% (active)
3 | CC1=NN(c2ccc(S(=O)(=O)O)cc2)C(=O)C1N=Nc1ccc(-c2ccc(N=Nc3ccc(OS(=O)(=O)c4ccc(C)cc4)cc3)c(S(=O)(=O)O)c2)cc1 (centres undefined) | 108% (inactive)
4 | C[C@@H](O)[C@H]1C(=O)N2C(C(=O)O)=C(SC3CN[C@H](C(=O)N(C)C)C3)[C@H](C)[C@H]12 (some centres undefined) | 87% (inactive)

From PubChem BioAssay (NCI)
